Laboratory results from PubChem BioAssay (EPA / NIEHS).
Inconclusive results are not listed. Activity calls are given as the source filed them. How the source made its calls, unless noted: active means hit-call score of the fitted dose curve at least 0.9, where 1 is the maximum; inconclusive means response in the unintended direction; inactive means score below 0.9.

Assays:
[1] = target: Nucleoli Translocation, AR (gene 367) (UniProt P10275); experiment: UPITT_HCI_U2OS_AR_TIF2_Nucleoli_Antagonist: University of Pittsburgh U2OS Androgen Receptor-Transcriptional Intermediary Factor 2 (AR-TIF2) Antagonism High Content Imaging Assay for Nucleoli Translocation (AID 2283997)
In short: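 Measured quantity was AR-RFP fluorescence localized to nucleoli in engineered U2OS cells also bearing TIF2-GFP, acquired on automated high-content imagers. Primary testing used 20 uM compound; actives were confirmed in triplicate wells.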

[2] = target: Ratio of Nucleoli Translocation and Cytoplasm, AR (gene 367) (UniProt P10275); experiment: UPITT_HCI_U2OS_AR_TIF2_Nucleoli_Cytoplasm_Ratio_Antagonist: University of Pittsburgh U2OS Androgen Receptor-Transcriptional Intermediary Factor 2 (AR-TIF2) Antagonism High Content Imaging Assay for Ratio of Nucleoli Translocation and Cytoplasm (AID 2283999);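 further: antagonists lower the DHT-driven ratio of nucleolar to cytoplasmic red signal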
In short: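 Human osteosarcoma U2OS line, AR fused to RFP, coactivator TIF2 fused to GFP. Cpds 20 uM final, 0.2% DMSO (screen); 0.195–50 uM final, 0.5% DMSO (CRC). Endpoint: nucleoli/cytoplasm red signal ratio, DHT as baseline, loss-of-signal antagonist mode.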

[3] = CCTE_Simmons_MITO_basal_resp_rate: CCTE's HepG2 Seahorse XF Respirometric Screening Assay at Basal Respiratory State, Simmons Lab (AID 2284001; active means hit-call score of the fitted dose curve at least 0.9, where 1 is the maximum; inactive means score below 0.9); conditions: actives raise or lower the signal
In short: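 HepG2 respirometry; 7-pt titration 125 nM–100 uM final; kinetic OCR at 6 min intervals for 72 min; n=3 biological, technical singles; DMSO baseline, gain or loss fit; fenpyroximate (decrease) and 2,4-DNP (increase) controls.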

[4] = CCTE_Simmons_MITO_max_resp_rate: CCTE's HepG2 Seahorse XF Respirometric Screening Assay at Maximal Respiratory State [uncoupled], Simmons Lab (AID 2284002; active means hit-call score of the fitted dose curve at least 0.9, where 1 is the maximum; inactive means score below 0.9); conditions: actives raise or lower the signal
In short: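 HepG2 oxygen consumption measured on Seahorse XF after FCCP uncoupling, following test compound injection; 7 concentrations from 125 nM to 100 uM final. Readings every 6 min over 72 min, three biological replicates; bidirectional fit versus DMSO.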

[5] = target: Ratio of Nucleoli Translocation and Cytoplasm, AR (gene 367) (UniProt P10275); experiment: UPITT_HCI_U2OS_AR_TIF2_Nucleoli_Cytoplasm_Ratio_Agonist: University of Pittsburgh U2OS Androgen Receptor-Transcriptional Intermediary Factor 2 (AR-TIF2) Agonism High Content Imaging Assay for Ratio of Nucleoli Translocation and Cytoplasm (AID 2284000);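 further: hits raise the red nucleolar to cytoplasm ratio above vehicle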
In short: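 Read-out first: nucleolar-to-cytoplasm ratio of red (AR-RFP) signal, quantified by high-content imaging in U2OS cells co-expressing TIF2-GFP. Activity is scored as signal increase over DMSO. Single-point screening used 20 uM final (0.2% DMSO).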

Nucleoli Translocation, AR (gene 367), sequence (P10275 whole entry, looked up): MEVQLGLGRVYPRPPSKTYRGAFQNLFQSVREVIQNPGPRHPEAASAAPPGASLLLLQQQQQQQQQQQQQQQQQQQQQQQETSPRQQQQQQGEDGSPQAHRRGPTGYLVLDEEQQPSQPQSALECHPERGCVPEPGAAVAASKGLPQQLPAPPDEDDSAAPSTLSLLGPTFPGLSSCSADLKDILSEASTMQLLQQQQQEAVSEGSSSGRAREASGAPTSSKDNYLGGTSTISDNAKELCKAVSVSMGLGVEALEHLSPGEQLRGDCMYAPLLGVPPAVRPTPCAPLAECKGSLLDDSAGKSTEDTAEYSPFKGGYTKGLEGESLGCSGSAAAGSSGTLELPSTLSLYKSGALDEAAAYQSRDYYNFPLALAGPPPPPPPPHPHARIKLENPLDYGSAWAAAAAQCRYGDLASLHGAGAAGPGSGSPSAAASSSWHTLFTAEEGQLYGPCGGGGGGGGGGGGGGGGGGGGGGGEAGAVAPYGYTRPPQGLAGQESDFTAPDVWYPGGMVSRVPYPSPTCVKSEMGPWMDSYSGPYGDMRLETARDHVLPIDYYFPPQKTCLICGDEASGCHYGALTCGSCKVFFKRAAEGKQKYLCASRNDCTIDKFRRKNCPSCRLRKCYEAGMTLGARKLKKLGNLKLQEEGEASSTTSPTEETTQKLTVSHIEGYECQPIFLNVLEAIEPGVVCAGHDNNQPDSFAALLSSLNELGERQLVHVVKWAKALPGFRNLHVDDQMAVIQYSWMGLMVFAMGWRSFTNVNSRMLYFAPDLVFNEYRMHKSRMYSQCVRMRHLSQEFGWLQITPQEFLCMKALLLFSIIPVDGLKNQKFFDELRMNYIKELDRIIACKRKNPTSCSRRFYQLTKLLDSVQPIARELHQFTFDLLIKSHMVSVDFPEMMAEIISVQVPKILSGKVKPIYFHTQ
Ratio of Nucleoli Translocation and Cytoplasm, AR (gene 367), sequence (P10275 whole entry, looked up, the tested form may be a part): as the sequence (P10275 whole entry, looked up) above

In the case of CNS(=O)(=O)c1cc(C(=O)N2CCC(CCN3C4CCC3CC(n3c(C)nc5ccccc53)C4)(c3cccc(F)c3)CC2)c(Cl)cc1F (stereo not drawn), the outcome [1] is reported as “inactive” and the outcome [2] is reported as “inactive”.

In the case of COc1cccc(-c2ccc(/C=C\CN3CCCCCC3)cc2Cl)c1, the outcome [3] is reported as “inactive” and the AC50 [4] is reported as 65.8 µM (active).

For CC1(C)C(=O)N(Br)C(=O)N1Br, the outcome [1] was “inactive”, the outcome [2] was “inactive” and the outcome [5] was “inactive”.

With CCCCC(CC)COC(=O)c1ccc(C(=O)OCC(CC)CCCC)cc1 (stereo not drawn) the outcome [1] was “inactive”.
